Here are results for one compound from the supplement of paper PMC11732987, “Enantioselective OTUD7B fragment discovery through chemoproteomics screening and high-throughput optimisation” (Communications Chemistry, 2025).

Values without a mark were called inactive.

Common to all, as to assay: log2 ratio of Biotin-Ahx-Ub-VS probe labelling (fragment/DMSO); higher = less target engagement (more negative = stronger competition), active = hit call of the paper (q ≤ 0.05, log2 ratio ≤ -1)
Common to all, as to settings: compound concentration: 200 uM; treatment time: 3 h

For assay [1], the target named is T1, OTUD6B (UniProt Q8N6M0).
T1 sequence (whole entry): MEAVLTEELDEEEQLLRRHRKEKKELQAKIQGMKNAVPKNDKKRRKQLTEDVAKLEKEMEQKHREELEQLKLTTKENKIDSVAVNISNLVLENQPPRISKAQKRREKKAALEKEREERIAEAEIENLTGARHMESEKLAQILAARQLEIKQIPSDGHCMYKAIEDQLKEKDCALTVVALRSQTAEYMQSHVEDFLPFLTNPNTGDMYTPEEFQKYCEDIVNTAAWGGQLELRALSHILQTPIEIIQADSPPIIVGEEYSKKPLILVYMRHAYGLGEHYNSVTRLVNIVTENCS
Put shortly: (§1)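 HEK293T lysate, 495 µg per sample in Tris/CHAPS/IGEPAL buffer with protease inhibitors, was treated in triplicate with fragment at 200 µM or vehicle for 3 h and then with Biotin-Ahx-Ub-VS at 0.5 µM final for 1 h. Labelled DUBs were NeutrAvidin-enriched, digested with LysC and trypsin, and run by diaPASEF LC-MS/MS. Spectronaut label-free quantities were global-median-normalised, and values are average log2 fragment/vehicle ratios by unpaired t-test on proteins with ≥2 unique peptides.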

For assay [2], the target named is T2, OTUD7B (UniProt Q6GQQ9).
T2 sequence (whole entry): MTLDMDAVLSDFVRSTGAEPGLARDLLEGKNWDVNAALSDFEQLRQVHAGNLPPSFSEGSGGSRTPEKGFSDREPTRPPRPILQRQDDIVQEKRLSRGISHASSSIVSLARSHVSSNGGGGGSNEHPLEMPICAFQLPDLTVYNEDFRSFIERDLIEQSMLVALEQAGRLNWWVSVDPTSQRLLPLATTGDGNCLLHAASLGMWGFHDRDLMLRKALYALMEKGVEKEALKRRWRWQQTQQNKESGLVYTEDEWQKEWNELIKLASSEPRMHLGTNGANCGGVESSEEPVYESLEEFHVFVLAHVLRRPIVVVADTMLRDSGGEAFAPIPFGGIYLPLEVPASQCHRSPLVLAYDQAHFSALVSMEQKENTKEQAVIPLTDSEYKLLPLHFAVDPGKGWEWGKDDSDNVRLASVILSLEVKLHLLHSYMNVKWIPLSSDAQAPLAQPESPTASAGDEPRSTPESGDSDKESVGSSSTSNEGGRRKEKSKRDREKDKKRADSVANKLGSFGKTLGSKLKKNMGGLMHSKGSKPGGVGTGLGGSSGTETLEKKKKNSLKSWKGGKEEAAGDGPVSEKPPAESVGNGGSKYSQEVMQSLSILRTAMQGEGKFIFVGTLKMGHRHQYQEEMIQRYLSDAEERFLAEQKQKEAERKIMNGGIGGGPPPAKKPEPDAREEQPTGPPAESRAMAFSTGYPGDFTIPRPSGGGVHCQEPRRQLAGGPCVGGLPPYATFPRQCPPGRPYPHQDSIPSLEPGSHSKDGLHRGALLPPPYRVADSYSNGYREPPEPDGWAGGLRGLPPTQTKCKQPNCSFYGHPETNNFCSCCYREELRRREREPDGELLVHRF
The essentials: as §1

The target in assay [3] is PRPF8 (UniProt Q6P2Q9). The essentials:
as §1

Assay [4] deals with T3, PSMD7 (UniProt P51665).
T3 sequence (whole entry): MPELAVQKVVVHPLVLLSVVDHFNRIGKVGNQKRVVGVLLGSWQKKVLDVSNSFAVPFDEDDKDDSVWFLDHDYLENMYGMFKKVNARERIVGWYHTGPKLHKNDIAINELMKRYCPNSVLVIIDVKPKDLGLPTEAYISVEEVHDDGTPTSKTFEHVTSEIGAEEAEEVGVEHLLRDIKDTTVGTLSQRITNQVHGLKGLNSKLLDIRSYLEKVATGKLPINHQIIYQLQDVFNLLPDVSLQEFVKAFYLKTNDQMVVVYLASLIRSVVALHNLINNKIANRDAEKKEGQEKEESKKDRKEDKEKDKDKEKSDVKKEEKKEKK
The essentials: as §1

The target of assay [5] is UCHL1 (UniProt P09936). Put shortly: as §1
Sequence of UCHL1 (P09936 whole entry, looked up): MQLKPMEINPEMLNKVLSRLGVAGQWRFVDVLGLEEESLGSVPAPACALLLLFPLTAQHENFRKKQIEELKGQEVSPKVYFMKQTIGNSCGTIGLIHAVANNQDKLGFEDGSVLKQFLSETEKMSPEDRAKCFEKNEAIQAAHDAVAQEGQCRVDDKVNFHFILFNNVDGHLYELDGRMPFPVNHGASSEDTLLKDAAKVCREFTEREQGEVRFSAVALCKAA
Assay [6] has as its target T4, UCHL3 (UniProt P15374).
T4 sequence (whole entry): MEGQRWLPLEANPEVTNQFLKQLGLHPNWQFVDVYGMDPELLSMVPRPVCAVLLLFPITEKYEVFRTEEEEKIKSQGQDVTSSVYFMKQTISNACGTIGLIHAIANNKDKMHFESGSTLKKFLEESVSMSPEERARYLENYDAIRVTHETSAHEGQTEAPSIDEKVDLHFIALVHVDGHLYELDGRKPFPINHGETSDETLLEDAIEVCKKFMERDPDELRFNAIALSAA
The essentials:
as §1

In assay [7] the target is T5, UCHL5 (UniProt Q9Y5K5).
T5 sequence (whole entry): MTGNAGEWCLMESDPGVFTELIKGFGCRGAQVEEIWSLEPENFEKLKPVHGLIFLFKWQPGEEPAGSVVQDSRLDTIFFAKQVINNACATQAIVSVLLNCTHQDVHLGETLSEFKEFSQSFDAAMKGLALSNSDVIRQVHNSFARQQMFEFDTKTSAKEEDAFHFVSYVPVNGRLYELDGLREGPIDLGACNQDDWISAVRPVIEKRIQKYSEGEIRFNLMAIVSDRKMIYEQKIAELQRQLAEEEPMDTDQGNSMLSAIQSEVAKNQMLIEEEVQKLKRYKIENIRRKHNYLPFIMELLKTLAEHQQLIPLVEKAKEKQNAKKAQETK
Put shortly:
as §1

Assay [8] addresses USP10 (UniProt Q14694). The essentials:
as §1

The target in assay [9] is T6, USP15 (UniProt Q9Y4E8).
T6 sequence (whole entry): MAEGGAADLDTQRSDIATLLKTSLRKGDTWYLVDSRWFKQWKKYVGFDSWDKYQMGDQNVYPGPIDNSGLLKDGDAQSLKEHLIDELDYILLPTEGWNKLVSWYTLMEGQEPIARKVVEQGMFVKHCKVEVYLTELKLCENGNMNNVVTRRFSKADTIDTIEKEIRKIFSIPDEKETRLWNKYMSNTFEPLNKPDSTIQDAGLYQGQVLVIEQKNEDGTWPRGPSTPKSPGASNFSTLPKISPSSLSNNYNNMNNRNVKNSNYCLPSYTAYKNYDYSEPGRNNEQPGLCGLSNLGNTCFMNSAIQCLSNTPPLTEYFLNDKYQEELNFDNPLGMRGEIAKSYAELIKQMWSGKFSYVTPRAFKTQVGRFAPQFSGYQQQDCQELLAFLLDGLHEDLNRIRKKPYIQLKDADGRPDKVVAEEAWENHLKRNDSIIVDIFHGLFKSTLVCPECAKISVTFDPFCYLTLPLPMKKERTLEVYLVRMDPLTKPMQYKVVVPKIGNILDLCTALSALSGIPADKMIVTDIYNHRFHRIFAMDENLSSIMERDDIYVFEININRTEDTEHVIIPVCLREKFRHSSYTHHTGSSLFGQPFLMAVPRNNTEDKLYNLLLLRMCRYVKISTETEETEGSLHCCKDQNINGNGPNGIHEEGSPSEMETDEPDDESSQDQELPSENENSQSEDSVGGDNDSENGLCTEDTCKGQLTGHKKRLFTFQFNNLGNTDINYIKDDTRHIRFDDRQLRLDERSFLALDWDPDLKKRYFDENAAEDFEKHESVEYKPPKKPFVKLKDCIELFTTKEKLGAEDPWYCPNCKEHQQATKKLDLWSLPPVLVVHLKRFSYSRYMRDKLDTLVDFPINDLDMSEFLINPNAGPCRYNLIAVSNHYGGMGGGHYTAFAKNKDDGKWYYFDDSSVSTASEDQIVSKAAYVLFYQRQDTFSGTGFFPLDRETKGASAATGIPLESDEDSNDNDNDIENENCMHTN
Put shortly: as §1

Assay [10] deals with USP16 (UniProt Q9Y5T5). The essentials:
as §1

Sequence of USP16 (Q9Y5T5 whole entry, looked up): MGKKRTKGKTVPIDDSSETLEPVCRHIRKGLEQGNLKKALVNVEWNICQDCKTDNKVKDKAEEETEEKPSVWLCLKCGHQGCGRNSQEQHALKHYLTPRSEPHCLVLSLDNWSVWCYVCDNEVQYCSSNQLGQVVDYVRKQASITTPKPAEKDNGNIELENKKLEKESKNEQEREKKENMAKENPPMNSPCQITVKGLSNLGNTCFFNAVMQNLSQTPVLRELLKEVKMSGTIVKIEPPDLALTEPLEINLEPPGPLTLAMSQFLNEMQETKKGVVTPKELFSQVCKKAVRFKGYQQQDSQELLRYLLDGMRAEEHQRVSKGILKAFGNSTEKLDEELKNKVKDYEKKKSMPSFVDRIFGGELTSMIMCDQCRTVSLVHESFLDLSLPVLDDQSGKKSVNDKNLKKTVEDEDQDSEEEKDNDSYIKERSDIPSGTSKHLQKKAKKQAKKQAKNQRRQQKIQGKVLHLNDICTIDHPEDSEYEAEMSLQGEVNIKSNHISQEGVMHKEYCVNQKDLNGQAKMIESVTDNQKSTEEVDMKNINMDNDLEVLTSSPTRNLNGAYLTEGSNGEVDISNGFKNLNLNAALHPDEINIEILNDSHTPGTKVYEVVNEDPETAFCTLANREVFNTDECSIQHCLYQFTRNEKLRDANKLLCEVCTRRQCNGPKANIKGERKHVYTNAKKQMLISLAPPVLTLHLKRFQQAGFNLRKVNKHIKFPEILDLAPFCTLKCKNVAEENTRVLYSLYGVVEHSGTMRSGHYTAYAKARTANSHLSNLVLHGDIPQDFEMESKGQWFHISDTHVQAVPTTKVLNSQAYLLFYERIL
Sequence of USP10 (Q14694 whole entry): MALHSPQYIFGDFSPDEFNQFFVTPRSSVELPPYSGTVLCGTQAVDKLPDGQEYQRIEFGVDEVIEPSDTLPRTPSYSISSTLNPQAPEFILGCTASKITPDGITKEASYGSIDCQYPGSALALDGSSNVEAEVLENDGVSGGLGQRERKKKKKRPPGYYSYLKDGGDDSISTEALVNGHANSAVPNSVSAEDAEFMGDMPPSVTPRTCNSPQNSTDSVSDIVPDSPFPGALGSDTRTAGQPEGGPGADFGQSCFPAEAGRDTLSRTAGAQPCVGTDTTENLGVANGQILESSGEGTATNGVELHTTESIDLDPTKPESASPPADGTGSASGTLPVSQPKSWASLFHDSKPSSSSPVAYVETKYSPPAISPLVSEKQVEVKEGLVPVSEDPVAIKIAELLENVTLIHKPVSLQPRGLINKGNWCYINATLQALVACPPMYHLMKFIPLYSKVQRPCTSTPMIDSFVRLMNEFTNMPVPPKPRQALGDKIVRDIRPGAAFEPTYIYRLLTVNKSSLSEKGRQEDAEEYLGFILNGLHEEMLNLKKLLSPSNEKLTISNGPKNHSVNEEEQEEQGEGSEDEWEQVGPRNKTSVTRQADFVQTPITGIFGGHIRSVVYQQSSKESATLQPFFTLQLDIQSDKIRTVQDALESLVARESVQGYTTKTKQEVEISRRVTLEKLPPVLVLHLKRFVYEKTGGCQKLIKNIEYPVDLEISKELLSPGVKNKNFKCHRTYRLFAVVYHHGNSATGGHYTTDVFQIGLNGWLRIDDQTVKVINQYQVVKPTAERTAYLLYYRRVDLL

With `Cc1ccccc1CN(C)C(=O)CCl`, the “log2 ratio of Biotin-Ahx-Ub-VS probe labelling” value in assay [1] is -0.788; in [2], -0.98; in assay [3], -0.0478; in assay [4] it was -0.18; in [5], -1.98 (active); in assay [6], -0.483. For the same compound, the “log2 ratio of Biotin-Ahx-Ub-VS probe labelling” value was -1.01 (active) in assay [7], -0.154 in assay [8], -0.803 in assay [9] and -0.62 in assay [10].
